TGFb SMAD3 inh: inhibitors of TGF-b signaling. HepG2 CAGA-GFP TGF-b/SMAD3 reporter, GFP fluorescence, 18 h; TGF-beta stimulated, 500 pg/mL final. Potency, µM (doses to about 46.1 µM), for the others: at the top dose activity, negative = inhibition, usual class: inhibitors. 1.2% of 410,000 active. AID 588855; also: potency is read from the fitted curve at half-maximal effect; % is scaled to controls: 0 for no effect and ±100 for the full control effect; nearly all actives have a fitted effect of over 65% in size
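Cell-based qHTS in HEPG2 carrying a CAGA-GFP Smad reporter; compounds added before 500 pg/mL final TGF-beta, 18 h incubation at 37 degrees C, GFP fluorescence quantified per cell by imaging cytometry.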
D3 ag: D3 dopamine receptor (human) agonism; D3R DiscoveRx beta-arrestin cells, luminescence, 90 min; max activation, %; 0.58% of 410,000 active; in the data active = max activation above about 30%; also: 0% is about no effect
Target sequence (P35462 whole entry, looked up): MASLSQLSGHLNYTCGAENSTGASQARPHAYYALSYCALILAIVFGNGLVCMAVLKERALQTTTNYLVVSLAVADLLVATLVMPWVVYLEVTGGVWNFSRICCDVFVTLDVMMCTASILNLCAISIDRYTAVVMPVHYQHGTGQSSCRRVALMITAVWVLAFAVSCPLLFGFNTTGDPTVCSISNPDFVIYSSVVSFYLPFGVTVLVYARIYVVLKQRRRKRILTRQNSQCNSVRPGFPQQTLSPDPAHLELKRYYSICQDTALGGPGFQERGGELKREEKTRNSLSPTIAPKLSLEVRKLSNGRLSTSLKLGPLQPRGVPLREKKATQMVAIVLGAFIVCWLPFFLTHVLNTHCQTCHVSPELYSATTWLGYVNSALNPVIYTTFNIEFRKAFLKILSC
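Agonist mode: compounds and dopamine controls were applied to plated cells for 90 min at 37 degrees C after an overnight attachment at 1500 cells/well. Luminescent read-out followed 30 - 60 minutes at room temperature with DiscoveRx detection reagent.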
D3 antag: antagonists of human D3 dopamine receptor; D3R cells, DiscoveRx beta-arrestin luminescence, antagonist mode; hits give low values; max response, negative = inhibition, %; 2.5% of 360,000 active; AID 652054; in the data active = max response below about -50%; inconclusive = no clear call, values can overlap the other calls; also: % is scaled to controls: 0 for no effect and ±100 for the full control effect
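Cells plated overnight at 1500 cells/well, then exposed to library compounds with dopamine controls for 90 minutes at 37 degrees C. DiscoveRx reagent added for 30–60 minutes at room temperature; luminescence read, quantitative HTS format.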
HepG2 viability: kills HepG2 cells in TGF-b inhibitor counter-screen; 0.76% of 410,000 active; AID 588856; Potency, µM (highest dose often 46.1 µM), without a hit: at the highest dose activity change, negative = cytotoxicity, hits mostly cytotoxic; HepG2 CAGA-GFP viability, ATP luminescence, 18 h; also: potency is read from the fitted curve at half-maximal effect
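HepG2 CAGA-GFP cells (1000/well, DMEM with 1% FBS) received compound, then TGF-beta at 500 pg/mL final, and were incubated 18 hours at 37 degrees C. Viability was read by CellTiter-Glo luminescence. Media-only wells were set as complete cell-killing and DMSO as no toxicity.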
ATXN viability: cell viability loss in ATXN counter-screen. S2 cells (HEK-293 line with an ATXN2-luciferase reporter) viability, CellTiter-Fluor protease fluorescence, 24 h. Potency, µM (top dose mostly 56.7 µM), actives largely listed as cytotoxic. 0.49% of 400,000 active. AID 651635; also: potency is read from the fitted curve at half-maximal effect; nearly all actives have a fitted effect of over 40% in size
ATXN2 expr inh: reduces ATXN2 reporter expression in HEK-293 cells; Potency, µM (titrated, usually from 57 µM), without a hit: at the highest dose activity change, negative = inhibition, usual class: inhibitors; HEK-293 ATXN2-luciferase reporter, luminescence, 24 h; 0.72% of 360,000 active; AID 1745845; also: potency is read from the fitted curve at half-maximal effect; % is scaled to controls: 0 for no effect and ±100 for the full control effect; nearly all actives have a fitted effect of over 55% in size
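qHTS (up to 57 uM final) was run with 24 h compound exposure of reporter cells at 37 °C. Each well was multiplexed: SteadyGlo luminescence measured ATXN2-luciferase expression after a fluorogenic Gly-Phe-AFC viability readout (25 uM final).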
Starred values were filed as active, the others as inactive. Only some compounds are listed: those with a hit (about 4.8% of all), similar ones and a draw of the others. Unless noted, calls follow the shape of the dose curve; as a rule, active = well fitted curve in the direction sought with a large enough effect; inconclusive = small, poorly fitted or top-dose-only effect, or another doubt; inactive = no such curve, though single readings can be large; an effect the other way counts as inactive or inconclusive.

Results for CO[C@@H]1[C@H](OC(=O)/C=C/C=C/C=C/C=C/C(=O)O)CC[C@]2(CO2)[C@H]1[C@@]1(C)O[C@@H]1CC=C(C)C ?
D3 ag: -15

Results for Cc1cc(C(=O)NCC2CCC3(CCN(Cc4ccc5ccccc5c4)CC3)O2)n(C)n1 (stereo not given) ?
ATXN viability: inactive

What do the screens show for `Cc1cc(Br)ccc1OCCCCNCCO`?
TGFb SMAD3 inh: 0%; D3 ag: -2; D3 antag: -60*; HepG2 viability: -69%; ATXN viability: inconclusive; ATXN2 expr inh: -25%

What do the screens show for `CCOC(=O)C1CCN(C(=O)C2CCN(S(=O)(=O)c3c(C)noc3/C=C/c3ccc(C)cc3)CC2)CC1`?
TGFb SMAD3 inh: 7%; D3 ag: -10; HepG2 viability: -29%; ATXN viability: inactive; ATXN2 expr inh: -30%

How did Oc1ccccc1C1C=C(c2ccc3c(c2)OCO3)NC(c2cccc(F)c2)N1 (stereo not given) do in these assays?
TGFb SMAD3 inh: inconclusive; HepG2 viability: 18µM*

How did COc1cc(/C=C/C(=O)N2CCC=CC2=O)cc(OC)c1OC do in these assays?
TGFb SMAD3 inh: inconclusive; D3 ag: 0; D3 antag: inconclusive; HepG2 viability: -90%; ATXN viability: 10µM*; ATXN2 expr inh: 10µM*

What do the screens show for `Cc1ccc(Sc2ccc(NC(=O)CCl)cc2)cc1C`?
TGFb SMAD3 inh: inconclusive; D3 ag: 1; D3 antag: -10; HepG2 viability: -107%; ATXN viability: inconclusive; ATXN2 expr inh: 32µM*

How did CCN(Cc1ccncc1)Cc1ccc2c(c1)CN(C(=O)c1ccccc1-n1cccn1)CCO2 do in these assays?
ATXN viability: inactive

How did COc1ccc2c(c1)NC(c1cccnc1)=NC(c1ccc(F)cc1)=N2 do in these assays?
TGFb SMAD3 inh: 10%; D3 ag: -2; HepG2 viability: 1%; ATXN viability: inactive; ATXN2 expr inh: 12%

How did Cc1cccc(-c2nnc(SCCC(=O)N3CCOCC3)o2)c1 do in these assays?
TGFb SMAD3 inh: 0%; D3 ag: 4; D3 antag: -7; HepG2 viability: 3%; ATXN viability: inactive; ATXN2 expr inh: -20%

What do the screens show for `Cc1cc(CNC(=O)CCN2Cc3cc(Cl)ccc3OC(C)C2)nn1C` (stereo not given)?
ATXN viability: inactive

What do the screens show for `O=C1/C(=N\S(=O)(=O)c2cccs2)C([n+]2ccccc2)=C([O-])c2ccccc21`?
TGFb SMAD3 inh: 2µM*; D3 ag: -10; D3 antag: -17; HepG2 viability: -111%; ATXN viability: 11µM*

What do the screens show for `CCOc1ccc(NC(=O)CN2CCN(CC(=O)Nc3ccc(Cl)c(C(F)(F)F)c3)CC2)cc1`?
TGFb SMAD3 inh: inconclusive; D3 ag: 30; D3 antag: 3; HepG2 viability: 13µM*; ATXN viability: inconclusive; ATXN2 expr inh: inconclusive

Results for CC(C)(C)NC(=O)C1CCC(C)(C(=O)O)C1(C)C (stereo not given) ?
TGFb SMAD3 inh: -8%; D3 ag: 33*; D3 antag: 15; HepG2 viability: 23%; ATXN viability: inactive; ATXN2 expr inh: 2%

How did Cc1nc(N2CCOCC2)c2c(C(=O)N(C)Cc3ccccc3)c(C)oc2n1 do in these assays?
TGFb SMAD3 inh: -3%; D3 ag: -7; HepG2 viability: 7%

Assay outcomes from PubChem.
